Screening data deposited in PubChem BioAssay by several laboratories.
FXIa inh mix = FXIa protease inhibitors in compound pools, primary screen, biochemical, 10-compound mixtures; purified FXIa, fluorogenic substrate, pooled mixtures; inhibition, % at 5 µM; 62,000 compounds, 0.19% hits; AID 680, 2007;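 also: each value is inhibition by a whole ten-compound pool holding the compound; 0% = enzyme with no mixture and 100% = wells lacking enzyme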
D1 mod = D1 CRE-luciferase signal change, two-sided – cell-based, HEK293 D1, dopamine EC30, D1 allosteric modulator project, primary screen; D(1A) dopamine receptor (Homo sapiens), P21728; dopamine EC30 potentiation; actives deviate in either direction; B-score at 10 µM; 58,000 compounds, 5.9% hits;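 active = luminescence count or its row- and column-corrected plate score outside the 99.7% band of the plate's sample wells, on either side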
DAT uptake mod = changed hDAT dopamine uptake under cocaine IC80, either direction, primary screen, cocaine antagonist project, cell-based, LLC-PK1 hDAT, [14C]-dopamine uptake, MLSMR | Sodium-dependent dopamine transporter (Homo sapiens), Q01959 | AID 449768, 2010 | 110,000 compounds, 1.3% hits | B-score at 10 µM | LLC-PK1 hDAT cells, [14C]-dopamine uptake with cocaine IC80; actives deviate in either direction;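 active = Z score or B-score, a plate-position-corrected score, falls beyond the plate's 99.7% confidence bounds, in either direction; inactive = both scores lie inside the 99.7% bounds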;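 also: scored against the spread of the other compound wells on the same plate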
M1 antag = antagonists of rat M1 muscarinic receptor; CHO-M1 cells, Fluo-4 calcium, ACh EC80 antagonist mode; stronger effect = lower value; B-score at 10 µM; 64,000 compounds, 3.4% hits;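 active = calcium fluorescence response, raw or row-and-column corrected B-score, differing from the plate sample mean either way at a set confidence level, mostly lower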
M1 agonist = M1 muscarinic receptor agonists, primary screen, CHO-M1 cells, Fluo-4 calcium, agonist mode; Muscarinic acetylcholine receptor M1; B-score at 10 µM; 64,000 compounds, 3% hits; Fluo-4 calcium fluorescence; stronger effect = higher value;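 active = fluorescence rise, raw or as B-score row- and column-corrected plate score, outside the 99.7% band of its plate's samples, either direction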
FXIIa mix inh = human factor XIIa inhibitors, primary screen, biochemical, pooled compound mixtures, fluorogenic substrate; Coagulation factor XII (Homo sapiens), P00748; purified FXIIa; inhibition, % at 5 µM; 62,000 compounds, 0.2% hits; AID 684, 2007;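 also: 0% = enzyme without compound and 100% = no enzyme blank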
Target sequence (P00748 20-372 limits assumed): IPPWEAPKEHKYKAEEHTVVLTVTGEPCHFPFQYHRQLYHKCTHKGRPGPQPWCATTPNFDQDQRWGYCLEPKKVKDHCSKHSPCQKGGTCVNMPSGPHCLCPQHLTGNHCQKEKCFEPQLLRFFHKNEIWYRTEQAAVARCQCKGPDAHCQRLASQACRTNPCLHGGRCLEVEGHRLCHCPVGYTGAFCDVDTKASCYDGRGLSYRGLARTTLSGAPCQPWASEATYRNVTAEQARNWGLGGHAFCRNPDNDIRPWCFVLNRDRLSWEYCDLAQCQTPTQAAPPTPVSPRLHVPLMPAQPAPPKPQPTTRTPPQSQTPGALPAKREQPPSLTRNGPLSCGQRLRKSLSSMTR
Target sequence (P00748 373-615 limits assumed): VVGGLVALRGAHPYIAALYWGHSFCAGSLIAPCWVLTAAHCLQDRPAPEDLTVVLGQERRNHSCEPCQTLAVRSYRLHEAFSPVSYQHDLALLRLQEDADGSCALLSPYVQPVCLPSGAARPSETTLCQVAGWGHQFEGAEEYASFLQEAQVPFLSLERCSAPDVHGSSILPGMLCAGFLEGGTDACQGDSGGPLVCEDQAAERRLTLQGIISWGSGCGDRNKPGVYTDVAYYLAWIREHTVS
M1 ag confirm = rat M1 muscarinic receptor agonists, confirmation, CHO-M1 cells, Fluo-4 calcium, duplicate retest | shares compounds with M1 agonist | Fluo-4 calcium fluorescence, agonist mode; actives lie on both sides | fluorescence change (max-min) at 10 µM | 1,700 compounds, 19% hits | AID 1488, 2009;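 active = fluorescence change differs from the solvent-only DMSO control mean at a set confidence level in both duplicate runs; inconclusive = differs from solvent-only control mean in just one of two runs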;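 also: an EC20 dose of acetylcholine follows compound addition during the same imaging run; raw fluorescence intensity difference in instrument units with no normalization to controls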
M4 agonist ctr = agonist activity at rat M4 receptor, confirmation, counter-screen for M1 allosteric modulator project, cell-based, agonist mode. shares compounds with M1 agonist. CHO M4/Gqi5 cells, Fluo-4 calcium fluorescence; actives lie on both sides. fluorescence change (max-min) at 10 µM. 1,700 compounds, 9% hits. AID 1741, 2009;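 active = fluorescence change differing from the plate's solvent-only control wells at 99.7% confidence in both duplicates, whether higher or lower; inconclusive = differs from solvent controls in only one of two duplicates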
The depositor's hits bear a star. In the library only some 7.4% were active in any assay of this set; here they are far more common. Rule as the data show it, unless noted: active = inhibition above about 20% (passing the limit was not always enough); inactive = the rest.

What do the screens show for `CCOc1cc(-c2nc(-c3ccc(C)nc3OCC)no2)cc(OCC)c1OCC`?
FXIa inh mix: -16; D1 mod: 0.077; DAT uptake mod: -0.59; M1 antag: 1; M1 agonist: -2.3; FXIIa mix inh: -10

How did COc1ccc(N2CCN(C(=O)c3ccc(NS(=O)(=O)c4ccc(F)c(F)c4)cc3)CC2)cc1 do in these assays?
D1 mod: -0.03; DAT uptake mod: -1.1; M1 antag: -0.24; M1 agonist: 2.3*; M1 ag confirm: -8.5; M4 agonist ctr: -35

What do the screens show for `CCN(CC)S(=O)(=O)c1cccc(-c2nnc(SCCOc3ccccc3C)o2)c1`?
FXIa inh mix: 9; DAT uptake mod: -0.072; M1 antag: -1.2; M1 agonist: 5.6*; FXIIa mix inh: 3; M1 ag confirm: 18; M4 agonist ctr: inconclusive

How did O=C(N/N=C/c1ccco1)c1ccncc1 do in these assays?
DAT uptake mod: -0.042

What do the screens show for `C=C(C)C1Cc2c(C)nn(-c3nc(C)cc(C)n3)c2C1` (stereo not given)?
FXIa inh mix: 9; D1 mod: -2; DAT uptake mod: -0.29; M1 antag: 0.22; M1 agonist: 0.82; FXIIa mix inh: 12

Results for CCCOc1ccc(C2C(=O)N(C3CCCCCC3)CC(=O)N2Cc2ccco2)cc1OC (stereo not given) ?
DAT uptake mod: -0.28

Results for O=C(CN1CCOCC1)NCCNC(=O)CN1CCOCC1 ?
FXIa inh mix: 2; D1 mod: -0.68; DAT uptake mod: -0.29; M1 antag: 1; M1 agonist: 4.2*; FXIIa mix inh: 41; M1 ag confirm: inconclusive; M4 agonist ctr: inconclusive

Results for O=C(NC1CCCCCC1)C1CCN(S(=O)(=O)c2ccccc2)CC1 ?
FXIa inh mix: 9; D1 mod: -0.11; DAT uptake mod: 0.37; M1 antag: 0.73; M1 agonist: 6.5*; FXIIa mix inh: -16; M1 ag confirm: inconclusive; M4 agonist ctr: inconclusive

What do the screens show for `CC(C)NC(=O)CSc1nnc(C2CC2)n1-c1ccccc1`?
DAT uptake mod: 0.15

What do the screens show for `COc1ccc(S(=O)(=O)N2CCN(C(=O)NC3CCCCC3)CC2)cc1OC`?
FXIa inh mix: -13; D1 mod: 0.39; DAT uptake mod: 0.2; M1 agonist: -0.14; FXIIa mix inh: -1

What do the screens show for `CCOC(=O)CCSc1nc(C)c2cc(C)ccc2n1`?
DAT uptake mod: 1.5

How did Cc1ccc(S(=O)(=O)N2CCN(C(C)C(=O)N3CCCc4ccccc43)CC2)cc1 (stereo not given) do in these assays?
DAT uptake mod: 0.048

How did COC(=O)c1ccccc1NC(=O)C1CCCN(S(=O)(=O)c2ccccc2)C1 (stereo not given) do in these assays?
FXIa inh mix: 6; D1 mod: -0.13; DAT uptake mod: 0.0011; M1 antag: -0.092; M1 agonist: 0.99; FXIIa mix inh: 9

Results for Cc1cc2ncn(C3CC(=O)N(C)C3=O)c2cc1C (stereo not given) ?
DAT uptake mod: 0.87

How did CCOC(=O)N1CCC(N2Cc3cccc(C(=O)Nc4ccc(OC)c(OC)c4)c3C2=O)CC1 do in these assays?
FXIa inh mix: 5; D1 mod: -2.2*; DAT uptake mod: -0.18; M1 antag: -4*; M1 agonist: 9*; FXIIa mix inh: 5; M1 ag confirm: -29; M4 agonist ctr: -37

What do the screens show for `CCN1CCc2c(sc(N)c2C#N)C1`?
FXIa inh mix: 3; D1 mod: -0.36; DAT uptake mod: -0.66; M1 antag: -1.5; M1 agonist: 12*; FXIIa mix inh: -19; M1 ag confirm: 15; M4 agonist ctr: 3.3

How did COc1ccc(C2=CC(c3c(C)nn(-c4ccccc4)c3Cl)n3nnnc3N2)cc1OC (stereo not given) do in these assays?
FXIa inh mix: -3; D1 mod: 2; DAT uptake mod: 0.43; M1 antag: 1.8; M1 agonist: 5.5*; FXIIa mix inh: 6; M1 ag confirm: 38; M4 agonist ctr: 8.5

What do the screens show for `CCOC(=O)C1=C(C)OC(N)=C(C#N)C1c1ccc(OC)c(C)c1OC` (stereo not given)?
FXIa inh mix: -2; D1 mod: -0.67; DAT uptake mod: 0.75; M1 antag: -0.24; M1 agonist: 1.2; FXIIa mix inh: 5

Results for COc1ccc(CCNC2=NCC(C)S2)cc1 (stereo not given) ?
FXIa inh mix: -1; DAT uptake mod: -0.58; M1 antag: -1.6; M1 agonist: 31*; FXIIa mix inh: 9; M1 ag confirm: -4.9; M4 agonist ctr: inconclusive

What do the screens show for `Clc1ccc(-n2ncc3c(NCC4CCCO4)ncnc32)cc1` (stereo not given)?
FXIa inh mix: 2; D1 mod: -3.6*; DAT uptake mod: 0.65; M1 antag: -0.31; M1 agonist: 3.4*; FXIIa mix inh: 0; M1 ag confirm: inconclusive; M4 agonist ctr: -53

What do the screens show for `CCC(=O)N1CCN(c2ccc(NC(=O)c3ccc4c(c3)OCO4)cc2)CC1`?
FXIa inh mix: 20; D1 mod: -0.34; DAT uptake mod: -0.037; M1 antag: -1; M1 agonist: 0.19; FXIIa mix inh: -8

How did CN(CC1CCCO1)S(=O)(=O)c1ccc(C(=O)Nc2nc(-c3ccccn3)cs2)cc1 (stereo not given) do in these assays?
FXIa inh mix: 8; D1 mod: -2; DAT uptake mod: 2.7*; M1 antag: 0.014; M1 agonist: 9.6*; FXIIa mix inh: 10; M1 ag confirm: -12; M4 agonist ctr: -32

What do the screens show for `COc1ccccc1CCNCc1ccc(OC)c(OCc2ccccc2)c1`?
DAT uptake mod: -0.019

How did CC(=O)c1sc(NC(=O)C2(F)C(F)(F)C(F)(F)C(F)(F)C(F)(F)C2(F)F)nc1C do in these assays?
FXIa inh mix: 1; D1 mod: -2.1*; DAT uptake mod: -2.2; M1 antag: 0.12; M1 agonist: 9.2*; FXIIa mix inh: -17; M1 ag confirm: 32; M4 agonist ctr: inconclusive
